C diff growth: C. difficile growth inhibitors, primary screen, HTS; Clostridium difficile clinical isolate growth, OD600, 24 h; hits give low values; growth activity, negative = inhibition, % at 16 µg/mL (by protocol); 86,000 compounds, 0.25% hits;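 active = mean growth activity at or below -80% and every replicate also at or below -80%; inconclusive = mean at or below -80% but some replicate above -80%; inactive = mean growth activity above -80%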;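 also: 0% = DMSO wells and -100% = levofloxacin 16 µg/mL wells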
Pf Dd2 growth: P. falciparum Dd2 growth inhibitors, primary screen, SYBR Green fluorescence, single dose replicates. 72 h; hits give low values. activity change, % at 10 µM. 94,000 compounds, 2.3% hits; in the data active = activity change below about -80%; inconclusive = no clear call, values can overlap the other calls
T cruzi growth-1: T. cruzi intracellular proliferation inhibitors, primary screen, cell-based, beta-gal Tulahuen parasites, NIH3T3 host, luminescence; T. cruzi beta-gal in NIH3T3, GalScreen luminescence, 90 h; inhibition, % at 8.34 µM; 77,000 compounds, 5.9% hits; AID 624255, 2012;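 active = mean inhibition above about 93%, with at least 55% of replicates each passing it, limit read from the data, passing the limit was not always enough; inconclusive = only one of those two conditions holds; inactive = neither condition holds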
T cruzi growth-2: T. cruzi intracellular proliferation inhibitors, confirmation, cell-based, NIH3T3 host, beta-gal parasite, luminescence, cherry-pick; 5,600 compounds, 72% hits; inhibition, % at 8.35 µM; shares compounds with T cruzi growth-1; T. cruzi beta-gal in NIH3T3, GalScreen luminescence, 90 h;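 active = mean replicate inhibition above about 95% and at least 55% of replicates individually reaching it, limit read from the data; inconclusive = only one of the two criteria is met; inactive = neither criterion is met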
T cruzi growth-3: inhibitors of intracellular T. cruzi replication, confirmation, NIH3T3 host cells, beta-gal parasites, cherry-pick, set 2 | T. cruzi beta-gal in NIH3T3, GalScreen luminescence, 90 h | shares compounds with T cruzi growth-1 | inhibition, % at 2.09 µM | 5,600 compounds, 21% hits;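 active = mean inhibition above about 95%, with at least 55% of replicates also reaching it, limit read from the data; inconclusive = meets just one of the two conditions; inactive = meets neither condition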;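 also: plate controls were neutral control median for no effect and positive control median for full effect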
3T3 cytotox: cytotoxicity in mouse NIH/3T3 fibroblasts, confirmation, cytotoxicity control for T. cruzi proliferation inhibitor project, cell-based, cherry-pick, single point; shares compounds with T cruzi growth-1; NIH/3T3 viability, CellTiter-Glo ATP luminescence, 90 h; cytotoxicity (signal decrease), % at 8.35 µM; 5,600 compounds, 14% hits; AID 651742, 2012;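 active = mean signal decrease across replicates above about 35% based on untreated-well scatter, with enough replicates individually passing, limit read from the data; inconclusive = no rule stated though some were filed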;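 also: 0% = median of neutral control wells and 100% = median of positive control wells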
NIH3T3 tox 2: NIH/3T3 fibroblast cytotoxicity, confirmation, cytotoxicity control, cell-based, cherry-pick, single point, set 2. shares compounds with T cruzi growth-1. NIH/3T3 viability, CellTiter-Glo ATP luminescence, 90 h. inhibition, % at 24.9 µM. 5,600 compounds, 56% hits;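 active = mean loss of cell viability signal at or above a set limit, and enough replicates individually reaching it; inconclusive = meets only the mean limit or only the replicate share; inactive = meets neither condition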;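 also: 0% = median of neutral control wells and 100% = median of positive control wells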
Starred values were filed as active, the others as inactive; ? = inconclusive; . = no result shown. Shown are actives, neighbours in structure and some others; about 6.7% of the full set was active somewhere.

SMILES	C diff growth	Pf Dd2 growth	T cruzi growth-1	T cruzi growth-2	T cruzi growth-3	3T3 cytotox	NIH3T3 tox 2
O=C(Nc1ccccc1)N1CCCCN2[C@H](CO)[C@H](c3ccc(-c4ccccc4F)cc3)[C@H]2C1	60	-33	95	.	.	.	.
CN1c2ccc(-c3cccc(C#N)c3)cc2[C@@H]2[C@@H](CCN2S(=O)(=O)c2ccc(F)cc2)[C@@H]1CO	3	-14	105*	94	78	45*	22
C[C@H](CO)N1C[C@H](C)[C@@H](CN(C)Cc2cncnc2)Oc2cc(-c3ccncc3)ccc2S1(=O)=O	1	13	101*	104*	?	23	41*
N#C[C@H]1[C@@H](c2ccc(C#Cc3cccc(F)c3)cc2)[C@@H](CO)N1C(=O)C1CC1	13	-19	85	.	.	.	.
O=C(C[C@H]1C=C[C@H](NC(=O)c2ccccn2)[C@@H](CO)O1)NCc1cccc(F)c1	1	3	-26	.	.	.	.
C[C@@H]1CN([C@H](C)CO)C(=O)c2cc(NS(=O)(=O)c3ccccc3)ccc2O[C@@H](C)CCCCO[C@H]1CN(C)Cc1ccc(C(=O)O)cc1	2	36	37	.	.	.	.
C[C@@H]1CN([C@H](C)CO)C(=O)c2cc(NS(=O)(=O)c3cccs3)ccc2O[C@@H](C)CCCCO[C@H]1CN(C)Cc1ccc(Cl)c(Cl)c1	-9	-43	125*	83	115*	61*	106*
CCC(=O)N(C)C[C@H]1Oc2cc(C#CCN(C)C)ccc2S(=O)(=O)N([C@@H](C)CO)C[C@@H]1C	-1	-2	102*	104*	?	26	19
CCCNC(=O)C[C@@H]1CC[C@H]2[C@@H](COC[C@H](O)CN2C(=O)C2CCOCC2)O1	.	5	20	.	.	.	.
C[C@H](CO)N1C[C@H](C)[C@H](CN(C)C(=O)c2ccccc2F)Oc2cc(C#CCN(C)C)ccc2S1(=O)=O	-7	-28	75	.	.	.	.
Cc1noc(C)c1NC(=O)Nc1cccc2c1O[C@@H](CN(C)Cc1ccncc1)[C@H](C)CN([C@H](C)CO)C2=O	0	4	43	.	.	.	.
CN(C)CC(=O)N[C@@H]1CC[C@@H](CCNC(=O)C2CCCC2)O[C@H]1CO	-4	7	.	.	.	.	.
Cc1ccc(-c2ccc3c(c2)O[C@H](CN(C)S(C)(=O)=O)[C@@H](C)CN([C@H](C)CO)S3(=O)=O)cc1	-15	-2	55	.	.	.	.
CNC[C@@H]1Oc2ccc(NC(=O)c3ccncc3)cc2C(=O)N([C@H](C)CO)C[C@H]1C	-8	16	-18	.	.	.	.
C[C@@H]1CCCCO[C@@H](CN(C)C)[C@@H](C)CN([C@@H](C)CO)C(=O)c2cc(NC(=O)CCC(F)(F)F)ccc2O1	5	35	1	.	.	.	.
Cc1cccc(NC(=O)Nc2ccc3c(c2)C(=O)N(C)[C@@H]2CC[C@H](CC(=O)NCc4ccccc4Cl)O[C@@H]2CO3)c1	-11	-3	65	.	.	.	.
C[C@H](CO)N1C[C@H](C)[C@@H](CN(C)Cc2ccc(-c3ccccc3)cc2)Oc2ccc(NS(C)(=O)=O)cc2CC1=O	45	-11	118*	112*	?	26	105*
Cc1noc(C)c1S(=O)(=O)Nc1ccc2c(c1)C(=O)N([C@@H](C)CO)C[C@H](C)[C@H](CN(C)S(=O)(=O)c1c(C)noc1C)O2	.	1	19	.	.	.	.
CN1C(=O)c2cc(NC(=O)c3ccccc3)ccc2OC[C@@H]2O[C@H](CC(=O)NC3CCCC3)CC[C@H]21	-5	-23	8	.	.	.	.
CNC[C@H]1OCCCC[C@H](C)Oc2ccc(NC(=O)c3ccncc3)cc2C(=O)N([C@H](C)CO)C[C@@H]1C	1	-8	38	.	.	.	.
CCCNC(=O)N1C[C@H](C)[C@@H](OC)CN(C)C(=O)c2cc(NC(=O)CC)ccc2OC[C@@H]1C	.	24	?	-17	-2	3	-5
CC(C)NC(=O)N(C)C[C@@H]1OCCCC[C@@H](C)Oc2ccc(NS(=O)(=O)c3cn(C)cn3)cc2C(=O)N([C@H](C)CO)C[C@@H]1C	3	30	.	.	.	.	.
C[C@@H]1CN([C@@H](C)CO)C(=O)c2cccc(NC(=O)NC3CCCCC3)c2O[C@H]1CN(C)Cc1ccc(Cl)c(Cl)c1	15	-9	?	107*	73	14	70*
CO[C@@H]1CN(C)C(=O)c2ccc(NC(=O)Nc3ccc(C(F)(F)F)cc3)cc2OC[C@H](C)NC[C@@H]1C	.	-21	0	.	.	.	.
COc1ccc(NC(=O)Nc2ccc3c(c2)C(=O)N([C@@H](C)CO)C[C@@H](C)[C@@H](CN(C)C(=O)NC2CCCCC2)O3)cc1	0	-13	38	.	.	.	.
SMILES	C diff growth	Pf Dd2 growth	T cruzi growth-1	T cruzi growth-2	T cruzi growth-3	3T3 cytotox	NIH3T3 tox 2
C[C@H](CO)N1C[C@H](C)[C@H](CN(C)Cc2ccc3c(c2)OCO3)Oc2c(NC(=O)c3ccncc3)cccc2C1=O	0	2	97*	85	78	3	16
C[C@@H]1CN([C@H](C)CO)C(=O)c2cccc(NS(=O)(=O)c3ccc(F)cc3)c2O[C@H]1CN(C)Cc1ccc(C(=O)Nc2ccccc2N)cc1	10	-68	.	.	.	.	.
C[C@@H]1CCCCO[C@H](CN(C)S(=O)(=O)c2ccc(Cl)cc2)[C@H](C)CN([C@H](C)CO)C(=O)c2cc(NC(=O)Cc3ccccc3)ccc2O1	5	-74	117*	110*	105*	-9	-8
CC(C)C#Cc1ccc2c(c1)O[C@H](CN(C)C(=O)C1CC1)[C@@H](C)CN([C@H](C)CO)S2(=O)=O	1	-35	.	.	.	.	.
O=C(C[C@@H]1C=C[C@@H](NC(=O)c2ccc3c(c2)OCO3)[C@H](CO)O1)NCc1ccc(Oc2ccccc2)cc1	5	-13	62	.	.	.	.
CN(C)CC#Cc1ccc([C@@H]2[C@@H](CO)N3CCCCN(C(=O)Nc4cc(F)ccc4F)C[C@@H]23)cc1	12	-27	106*	101*	35	-17	45*
